Screening data: PubChem, several laboratories
Bcl-xL primary = Bcl-xL (human) inhibition. Q07817. GST-Bcl-xL / FITC-Bim BH3 peptide fluorescence polarization. inhibition, % at 10.9 µM. 320,000 tested, 0.7% active. AID 2129;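 active means inhibition above the mean of all tested compounds plus 3 SD, cutoff set per campaign, cut at about 30% in these data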;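 further: inhibitors lower millipolarization by displacing the labeled peptide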
Mcl1-Bid inh = Mcl-1/Bid interaction inhibition | Q07820 | TR-FRET Mcl-1/Bid-Dy647 peptide binding, 1536-well | inhibition, % at 21.7 µM | 220,000 tested, 0.97% active;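 active means compounds that cut the binding signal by more than half at the single screening dose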;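 further: His-tagged Mcl-1 with europium anti-His antibody binding Bid BH3 peptide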
Target sequence (Q07820 whole entry, looked up): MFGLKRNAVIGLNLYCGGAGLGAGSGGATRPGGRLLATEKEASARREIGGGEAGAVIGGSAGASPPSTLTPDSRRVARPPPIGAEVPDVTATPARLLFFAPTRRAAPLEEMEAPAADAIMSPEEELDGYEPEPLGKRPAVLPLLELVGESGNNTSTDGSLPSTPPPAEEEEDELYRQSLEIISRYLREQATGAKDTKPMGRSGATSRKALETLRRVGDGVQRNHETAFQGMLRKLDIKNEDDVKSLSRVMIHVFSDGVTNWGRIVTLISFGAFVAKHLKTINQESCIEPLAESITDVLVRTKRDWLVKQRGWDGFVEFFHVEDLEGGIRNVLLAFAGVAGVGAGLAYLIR
Mcl-1 Bim block = disrupts Bim peptide binding to human Mcl-1; Q07820; Bead-based flow cytometry, Bim peptide-Mcl-1 binding; inhibition, % at 10 µM; 190,000 tested, 0.1% active; AID 1009; in the data active means inhibition above about 40%
GLD-1 RNA inh = GLD-1-TGE RNA interaction inhibition (C. elegans) | purified GLD-1 + fluorescein TGE RNA, fluorescence polarization | inhibition, % at 5.96 µM | 320,000 tested, 0.44% active | AID 2280;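 active means percent inhibition above a per-plate cutoff, the plate mean of test compounds plus 3 SD, cut at about 30% in these data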
Mcl1 Noxa PPI = Mcl-1/Noxa interaction inhibition. Q07820. TR-FRET Mcl-1/Noxa peptide binding, 2 h. inhibition, % at 21.7 µM. 220,000 tested, 1.5% active. AID 1022;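 active means compounds that cut the protein-peptide binding signal by more than 50% relative to plate controls in a single-dose test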;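 further: His-tagged Mcl-1 with rhodamine Noxa BH3 peptide and terbium anti-His antibody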
MCL1-BIM inh = inhibitors of human MCL1 binding to BIM-BH3 peptide | Q07820 | GST-MCL1 / FITC-Bim-BH3 fluorescence polarization | inhibition, % at 10.9 µM | 320,000 tested, 0.68% active;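 active means inhibition above the mean inhibition of all tested compounds plus 3 SD, set per campaign, cut at about 40% in these data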;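 further: higher means more loss of mP so more displacement of Bim peptide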
Numbers stand for hits. Compounds with a hit are over-represented: about 2.3% of the library has one in this group of screens.

Results for CCOC(=O)c1ccc(NS(=O)(=O)N2CCCCCC2)cc1 ?
Bcl-xL primary: inactive; Mcl1-Bid inh: 78; Mcl-1 Bim block: inactive; GLD-1 RNA inh: inactive; Mcl1 Noxa PPI: inactive; MCL1-BIM inh: inactive

How did CCOCCCNC(=S)N(CCO)Cc1cc2cc3c(cc2[nH]c1=O)OCCO3 do in these assays?
Bcl-xL primary: inactive; GLD-1 RNA inh: inactive; MCL1-BIM inh: inactive

Results for CCC1c2ccc(C)n2CCN1C(=O)Nc1ccc(F)cc1 (configuration not stated) ?
Bcl-xL primary: 45; Mcl1-Bid inh: inactive; Mcl-1 Bim block: inactive; GLD-1 RNA inh: inactive; Mcl1 Noxa PPI: inactive; MCL1-BIM inh: 42

Results for COCc1cc(=O)n2[nH]c(SCc3ccccc3)nc2n1 ?
Bcl-xL primary: 31; Mcl1-Bid inh: inactive; Mcl-1 Bim block: inactive; GLD-1 RNA inh: inactive; Mcl1 Noxa PPI: inactive; MCL1-BIM inh: inactive

Results for Cc1cccc(C(=O)Nc2ccnc(-c3cccnc3)n2)c1 ?
Bcl-xL primary: inactive; Mcl1-Bid inh: 91; Mcl-1 Bim block: inactive; GLD-1 RNA inh: inactive; Mcl1 Noxa PPI: inactive; MCL1-BIM inh: inactive

Results for O=c1c2cc(Br)cc(Br)c2oc2nc3n(c(=O)c12)CCCS3 ?
Bcl-xL primary: inactive; Mcl1-Bid inh: inactive; Mcl-1 Bim block: inactive; GLD-1 RNA inh: inactive; Mcl1 Noxa PPI: inactive; MCL1-BIM inh: inactive

What do the screens show for `CCOC(=O)C1=C(CSc2nc(C)cc(C)c2C#N)OC(N)=C(C#N)C1c1ccccc1` (configuration not stated)?
Bcl-xL primary: inactive; Mcl1-Bid inh: inactive; Mcl-1 Bim block: inactive; GLD-1 RNA inh: inactive; Mcl1 Noxa PPI: inactive; MCL1-BIM inh: inactive

What do the screens show for `O=C1NC2(CCCCCC2)C(=O)N1Cc1ccccc1`?
Bcl-xL primary: inactive; GLD-1 RNA inh: inactive; MCL1-BIM inh: inactive

Results for COc1ccc(-c2ccnc3nc(-n4cccc4)nn23)cc1 ?
Bcl-xL primary: inactive; Mcl1-Bid inh: inactive; Mcl-1 Bim block: inactive; GLD-1 RNA inh: inactive; Mcl1 Noxa PPI: 51; MCL1-BIM inh: inactive

What do the screens show for `CC(=O)N1CC=C2C(C#N)=C(N)C(C#N)(C#N)C(C)C2C1` (configuration not stated)?
Bcl-xL primary: inactive; Mcl1-Bid inh: inactive; Mcl-1 Bim block: inactive; GLD-1 RNA inh: inactive; Mcl1 Noxa PPI: inactive; MCL1-BIM inh: inactive

How did Clc1cccc(/C=N/Nc2nc(Cl)nc3ccccc23)c1 do in these assays?
Bcl-xL primary: inactive; Mcl1-Bid inh: inactive; Mcl-1 Bim block: inactive; GLD-1 RNA inh: inactive; Mcl1 Noxa PPI: 87; MCL1-BIM inh: inactive

What do the screens show for `Nc1ccc(C(=O)OCC(=O)Nc2ccc3c(c2)OCO3)cc1[N+](=O)[O-]`?
Bcl-xL primary: inactive; Mcl1-Bid inh: inactive; Mcl-1 Bim block: inactive; GLD-1 RNA inh: inactive; Mcl1 Noxa PPI: 52; MCL1-BIM inh: inactive

Results for O=C(COC(=O)C1CCN(S(=O)(=O)c2cc([N+](=O)[O-])ccc2Cl)CC1)Nc1ncc(Cl)cc1Cl ?
Bcl-xL primary: inactive; Mcl1-Bid inh: inactive; Mcl-1 Bim block: inactive; GLD-1 RNA inh: inactive; Mcl1 Noxa PPI: 69; MCL1-BIM inh: inactive

How did COc1cc(/C=N/Nc2ccc(S(N)(=O)=O)cc2[N+](=O)[O-])cc(OC)c1O do in these assays?
Bcl-xL primary: inactive; Mcl1-Bid inh: inactive; GLD-1 RNA inh: inactive; Mcl1 Noxa PPI: inactive; MCL1-BIM inh: inactive

What do the screens show for `CN(C)c1ccc(/C=C/C=C2/SC(=S)N(c3ccccc3)C2=O)cc1`?
Bcl-xL primary: 36; Mcl1-Bid inh: inactive; Mcl-1 Bim block: inactive; GLD-1 RNA inh: inactive; Mcl1 Noxa PPI: inactive; MCL1-BIM inh: inactive

How did Oc1ccc(C2C=C(c3ccc(F)cc3)Nc3ncnn32)cc1 (configuration not stated) do in these assays?
Mcl1-Bid inh: inactive; Mcl1 Noxa PPI: inactive

Results for O=C(N/N=C/C(Br)=C\c1ccccc1)c1ccco1 ?
Bcl-xL primary: inactive; Mcl1-Bid inh: 74.0; GLD-1 RNA inh: inactive; Mcl1 Noxa PPI: inactive; MCL1-BIM inh: inactive

Results for COc1ccc(/C=C(\C#N)C(=O)NCc2ccccc2)cc1O ?
Bcl-xL primary: inactive; GLD-1 RNA inh: inactive; MCL1-BIM inh: inactive

What do the screens show for `Cc1cccc(NC(=O)Cn2ccn(-c3ccc4c(c3)OCCO4)c(=O)c2=O)c1`?
Bcl-xL primary: inactive; GLD-1 RNA inh: inactive; MCL1-BIM inh: inactive
